The values that follow come from PubChem BioAssay (EPA / NIEHS).

Values joined by “and” are separate entries in the source; they are usually repeats but may differ in a detail not shown here. Identical values can stand only once. Records with an inconclusive call do not appear. The source holds several records for some structures; these can differ, active in one and inactive in another. Active and inactive are the calls of the source. Rule for the calls, unless noted: active = hit-call score of the fitted dose curve at least 0.9, where 1 is the maximum; inconclusive = response in the unintended direction; inactive = score below 0.9.

Assay [1] concerns the target Retinoic acid receptor RXR-alpha (Homo sapiens) (UniProt P19793). The assay can be described thus: OT_NURR1_NURR1RXRa_1440: Odyssey Thera (OT) 24-hour HEK293T Protein Complementation Assay for Nurr1/retinoid X receptor (RXR) (AID 2283386). An outline of the steps:
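Gain in fluorescence, fitted relative to DMSO, reflects Nurr1–RXRα association in HEK293T cells after 24 h dosing. Bait and prey are each linked to a reporter-protein fragment that reassembles on interaction.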

Assay [2] addresses Peroxisome proliferator-activated receptor gamma (Homo sapiens) (UniProt P37231). The experiment in a line: OT_PPARg_PPARgSRC1_0480: Odyssey Thera (OT) 8-hour Protein-Complementation Assay for Peroxisome Proliferator-activated Receptor Gamma / SRC-1 Co-activator (AID 2283387). In a few lines:
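Protein-fragment complementation of split Venus YFP reports PPARg/SRC-1 interaction in HEK293T (transfected 48 h before treatment), exposed 8 h. Readout: N/C fluorescence ratio at 488 nm from imaging, Draq5 for segmentation, positive fit relative to DMSO.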

Assay [3] has the same target. The experiment in a line: OT_PPARg_PPARgSRC1_1440: Odyssey Thera (OT) 24-hour Protein-Complementation Assay for Peroxisome Proliferator-activated Receptor Gamma/ SRC-1 Co-activator (AID 2283388). In a few lines: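 HEK293T transiently transfected with PPARg/SRC-1 split-Venus YFP fusions 48 h before dosing, then treated 24 h at 37C. Fixed cells imaged; nuclear/cytoplasmic 488 nm fluorescence ratio, gain of signal versus DMSO.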

Assay [4] can be described thus: CEETOX_H295R_CORTISOL: CeeTox H295R High-throughput Steroidogenesis Assay for Cortisol (AID 2283438; active = hit-call score of the fitted dose curve at least 0.9, where 1 is the maximum; inactive = score below 0.9;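 note: cortisol secreted into medium quantified by LC-MS/MS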). Particulars: actives raise or lower the signal. In a few lines: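 Cortisol measured by HPLC-MS/MS after MTBE extraction of medium from H295R cells exposed 48 h to chemical (0.1% DMSO), following 48 h prestimulation with 10 uM forskolin. Viability assessed by MTT in the same wells.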

A short description of assay [5]: CEETOX_H295R_DOC: CeeTox H295R High-throughput Steroidogenesis Assay for DOC (AID 2283439; active = hit-call score of the fitted dose curve at least 0.9, where 1 is the maximum; inactive = score below 0.9). Particulars: actives raise or lower the signal. An outline of the steps:
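11-Deoxycorticosterone quantified in medium by MTBE extraction and HPLC-MS/MS after 48 h chemical exposure (0.1% DMSO) of forskolin-primed (10 uM, 48 h) H295R cells. Same-well MTT viability; data fitted bidirectionally against DMSO.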

Assay [6] can be described thus: CEETOX_H295R_11DCORT: CeeTox H295R High-throughput Steroidogenesis Assay for 11-Deoxycortisol (11DCORT) (AID 2283432; active = hit-call score of the fitted dose curve at least 0.9, where 1 is the maximum; inactive = score below 0.9;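 for AC50: 11-deoxycortisol secreted into the medium measured by LC-MS/MS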). As to conditions: actives raise or lower the signal. In a few lines: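 Human adrenal H295R cells were prestimulated with 10 uM forskolin for 48 h, then exposed to test chemical (0.1% DMSO final) for 48 h. Medium 11-deoxycortisol was quantified by MTBE extraction and HPLC-MS/MS; bidirectional fitting relative to DMSO.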

Assay [7] in a line: CEETOX_H295R_OHPREG: CeeTox H295R High-throughput Steroidogenesis Assay for OH-Pregnenolone (OHPREG) (AID 2283434; active = hit-call score of the fitted dose curve at least 0.9, where 1 is the maximum; inactive = score below 0.9). As to conditions: actives raise or lower the signal. An outline of the steps:
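Secreted 17alpha-hydroxypregnenolone measured by HPLC-MS/MS after liquid-liquid extraction. Human adrenal H295R cells received 48 h forskolin (10 uM) stimulation before 48 h chemical exposure at 0.1% final DMSO; MTT viability in same wells; bidirectional fit against DMSO.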

A short description of assay [8]: CEETOX_H295R_OHPROG: CeeTox H295R High-throughput Steroidogenesis Assay for OH-Progesterone (OHPROG) (AID 2283435; active = hit-call score of the fitted dose curve at least 0.9, where 1 is the maximum; inactive = score below 0.9;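 for AC50: 17alpha-hydroxyprogesterone secreted into medium measured by HPLC-MS/MS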). Particulars: actives raise or lower the signal. In a few lines: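 Medium steroid levels read by LC-MS/MS after 48 h chemical treatment (0.1% DMSO) of human adrenal H295R cells that had been forskolin-primed (10 uM, 48 h). Gain or loss fitted against DMSO; MTT cytotoxicity checked per well.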

Assay [9] in a line: CEETOX_H295R_ANDR: CeeTox H295R High-throughput Steroidogenesis Assay for Androstenedione (ANDR) (AID 2283436; active = hit-call score of the fitted dose curve at least 0.9, where 1 is the maximum; inactive = score below 0.9). As to conditions: actives raise or lower the signal. In a few lines: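 Medium from 48 h chemical-treated H295R adrenal cells was extracted with MTBE and androstenedione measured by LC-MS/MS. Activity was fit in both directions relative to DMSO. Cytotoxic concentrations were re-tested after dilution until MTT viability reached ≥70%.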

Assay [10] is described as follows: CEETOX_H295R_ESTRADIOL: CeeTox H295R High-throughput Steroidogenesis Assay for Estradiol (AID 2283440; active = hit-call score of the fitted dose curve at least 0.9, where 1 is the maximum; inactive = score below 0.9;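 note: estradiol secreted into medium quantified by LC-MS/MS after dansyl derivatisation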). As to conditions: actives raise or lower the signal. An outline of the steps: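 H295R cells pre-stimulated 48 h with 10 uM forskolin, then exposed 48 h to chemical in 0.1% DMSO. Medium estradiol quantified by MTBE extraction, dansyl derivatisation and HPLC-MS/MS; bidirectional fit versus DMSO; MTT viability required >/=70%.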

Sequence of Retinoic acid receptor RXR-alpha (Homo sapiens) (P19793 whole entry, looked up, the tested form may be a part): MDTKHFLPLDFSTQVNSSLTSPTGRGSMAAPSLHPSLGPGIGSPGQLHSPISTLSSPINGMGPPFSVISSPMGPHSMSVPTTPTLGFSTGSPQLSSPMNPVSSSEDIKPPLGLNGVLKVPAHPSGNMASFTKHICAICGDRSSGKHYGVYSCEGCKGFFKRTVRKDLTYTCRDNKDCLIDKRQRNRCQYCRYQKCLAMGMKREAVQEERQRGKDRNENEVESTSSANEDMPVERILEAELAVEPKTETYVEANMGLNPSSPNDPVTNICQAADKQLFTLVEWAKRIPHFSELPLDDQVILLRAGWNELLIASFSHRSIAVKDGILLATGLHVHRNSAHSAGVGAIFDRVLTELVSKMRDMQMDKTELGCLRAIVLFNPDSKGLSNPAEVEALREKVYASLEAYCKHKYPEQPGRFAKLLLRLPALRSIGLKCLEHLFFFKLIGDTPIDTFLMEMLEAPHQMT
Sequence of Peroxisome proliferator-activated receptor gamma (Homo sapiens) (P37231 whole entry, looked up, the tested form may be a part): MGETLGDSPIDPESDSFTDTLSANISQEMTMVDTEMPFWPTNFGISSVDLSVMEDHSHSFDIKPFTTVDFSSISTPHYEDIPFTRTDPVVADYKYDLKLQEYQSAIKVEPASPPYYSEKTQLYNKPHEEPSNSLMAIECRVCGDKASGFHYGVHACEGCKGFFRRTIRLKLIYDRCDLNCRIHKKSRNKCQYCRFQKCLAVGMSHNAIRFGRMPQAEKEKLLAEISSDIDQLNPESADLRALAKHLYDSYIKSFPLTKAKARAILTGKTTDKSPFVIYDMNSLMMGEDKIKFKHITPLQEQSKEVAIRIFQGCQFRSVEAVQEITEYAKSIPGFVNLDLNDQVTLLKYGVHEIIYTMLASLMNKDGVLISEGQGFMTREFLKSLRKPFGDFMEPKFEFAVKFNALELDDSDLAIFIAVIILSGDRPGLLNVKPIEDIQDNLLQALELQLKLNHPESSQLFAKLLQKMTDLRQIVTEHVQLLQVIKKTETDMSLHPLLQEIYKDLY

In the case of `c1cnc2c(c1)ccc1cccnc12`, the concentration at half-maximal activity (AC50) in [1] was 0.727 µM (active). The call in assay [2] and in assay [3] was inactive.

Take `NS(=O)(=O)O`: the compound was classed as inactive in assay [1], in assay [2] and in assay [3].

On to `Cc1ccc(S(=O)(=O)O)cc1`, for which, in assay [1], the compound was called inactive.

`CCC(C)c1ccccc1O` (stereo not drawn): the call in assay [1], in [2] and in [3] was inactive.

As for `O=C(O)c1cccc(C(=O)O)n1`, the outcome in assay [1], in assay [2] and in [3] was inactive.

In the case of `CC(O)COc1ccccc1` (stereo not drawn), the compound was classed as inactive in [1], in [2] and in assay [3].

Take `O=C1NS(=O)(=O)c2ccccc21`: the result in assay [1], in assay [2] and in [3] was inactive.

As to `O=C(c1ccccc1)c1ccccc1`, the call in assay [1] was inactive.

In the case of `NCCN`, the compound was called inactive in assay [1], in assay [2] and in assay [3].

As to `CCCCCCCCCCCCCCC`, in assay [1], the call was inactive.

Take `CCCCC=O`: the compound was called inactive in assay [1].

With `NCc1cccc(CN)c1`, the call in assay [1], in assay [2] and in [3] was inactive.

Take `O=C(CCCN1CCC(O)(c2ccc(Cl)cc2)CC1)c1ccc(F)cc1`: in [1], the AC50 was 80.3 µM (active). The compound was classed as inactive in assay [1], in [2], in assay [3], in assay [4] and in [5].

Take `CC(C)[C@@H]1CC[C@@H](C)C[C@H]1O`: the compound was called inactive in assay [1], in [2] and in assay [3].

On to `CCCCCCCCCCCC`, for which the compound was classed as inactive in assay [1], in assay [2] and in [3].

On to `CCCCC(CC)C(=O)O` (stereo not drawn), for which the outcome in assay [1], in [2] and in [3] was inactive.

On to `CCCCc1oc2ccccc2c1C(=O)c1cc(I)c(OCCN(CC)CC)c(I)c1`, for which the AC50 in [1] is 8.94 µM (active) and 8.82 µM (active). The call in assay [2] and in assay [3] was inactive.

Consider `Cc1cc(C(C)(C)C)c(O)c(C(C)(C)C)c1`, for which the half-maximal activity concentration (AC50) in assay [1] is 77.3 µM (active). Further, the call in assay [2] and in assay [3] was inactive.

For the compound `CCCCCCc1ccc(N)cc1`, the call in [1], in [2] and in [3] was inactive.

In the case of `CN(C)CCOC(c1ccccc1)c1ccccc1`, in assay [1], the concentration at half-maximal activity (AC50) is 6.73 µM (active) and the compound was called inactive.

In the case of `CN(Cc1cnc2nc(N)nc(N)c2n1)c1ccc(C(=O)N[C@@H](CCC(=O)O)C(=O)O)cc1`, the compound was called inactive in [1], in assay [2] and in assay [3].

`CCCCCCC(C)(C)C(=O)O`: the result in [1], in assay [2] and in assay [3] was inactive.

`CCCCCCCCCCCC(=O)O`: the outcome in assay [1], in [2] and in [3] was inactive.

As to `CC(=O)Nc1ccc(O)cc1`, the outcome in assay [1], in [2] and in [3] was inactive.

In the case of `O=S(=O)(O)c1ccccc1`, the result in assay [1], in assay [2] and in assay [3] was inactive.

`CC(C)c1c(C(=O)Nc2ccccc2)c(-c2ccccc2)c(-c2ccc(F)cc2)n1CC[C@@H](O)C[C@@H](O)CC(=O)O`: the result in assay [2] and in assay [3] was inactive.

Take `CC(C)(c1ccc(Oc2ccc(N)cc2)cc1)c1ccc(Oc2ccc(N)cc2)cc1`: the AC50 in [6] is 0.249 µM (active); in assay [7] it was 0.0361 µM (active); in assay [8], 0.235 µM (active); in assay [9], 0.234 µM (active); in assay [4] it was 0.401 µM (active); in assay [5], 0.2 µM (active). Also, the call in assay [10] was inactive.

Consider `CCCCCC(C)OC(=O)COc1ccc(Cl)c2cccnc12` (stereo not drawn), for which the compound was called inactive in [1], in [2], in assay [3], in assay [7], in assay [8] and in [5]. The values for the AC50 in assay [6] and in assay [4] were 18.7 µM (active) and 34.9 µM (active), respectively.

In the case of `O=C(O)C(=O)O`, the result in [2] and in assay [3] was inactive.

Consider `Oc1cc2ccccc2cc1O`, for which the compound was called inactive in [6], in assay [7], in [8], in assay [9], in assay [4] and in assay [5]. In addition, the compound was classed as inactive in assay [10].

For the compound `CCCCCCCCCC=CCC1CC(=O)OC1=O` (stereo not drawn), the outcome in assay [2] and in assay [3] was inactive.

For the compound `NC(=NCCCCCCN=C(N)/N=C(\N)Nc1ccc(Cl)cc1)/N=C(\N)Nc1ccc(Cl)cc1`, the compound was classed as inactive in [2] and in [3].

For the compound `C=CC(C)(CCC=C(C)C)OC(C)=O` (stereo not drawn), the result in assay [2] and in [3] was inactive.

For `CCCCCCCCCCCCOC(=O)c1cc(O)c(O)c(O)c1`, the call in assay [2] and in [3] was inactive.

`Cc1cc(C(=C2C=CC(=Nc3ccc(S(=O)(=O)O)cc3)C=C2)c2ccc(Nc3ccc(S(=O)(=O)O)cc3)cc2)cc(S(=O)(=O)O)c1N`: the result in assay [2] and in assay [3] was inactive.

Consider `Cc1ccc(C)c(S(=O)(=O)O)c1`, for which the outcome in assay [2] and in assay [3] was inactive.

For the compound `CCCCc1ccc2ccccc2c1S(=O)(=O)O`, the outcome in assay [2] and in assay [3] was inactive.

Regarding `COc1cccc(O)c1`, the compound was called inactive in assay [6], in assay [7], in assay [8], in assay [4] and in assay [5].

Take `C[C@]12CC[C@@H]3c4ccc(O)cc4CC[C@H]3[C@@H]1C[C@@H](O)[C@@H]2O`: the outcome in assay [1], in [2], in [3], in assay [6], in assay [8] and in assay [4] was inactive. Moreover, the AC50 in assay [7] was 31.8 µM (active); in assay [5] it was 25.8 µM (active).

Turning to `N=C(N)c1ccc(OCCCCCOc2ccc(C(=N)N)cc2)cc1`, the result in assay [2] and in [3] was inactive.

On to `CCc1ccccc1O`, for which the call in [2] and in [3] was inactive.

For the compound `OCC(CO)(CBr)CBr`, the outcome in [2] and in assay [3] was inactive.

`CC(C)(C)c1ccc(O)c(O)c1`: the compound was classed as inactive in [6], in assay [7], in [8] and in assay [5]. Also, the AC50 in assay [4] was 50 µM (active).

For `Clc1ccc(Nc2nnc(Cc3ccncc3)c3ccccc23)cc1`, the result in [6], in assay [7], in assay [8] and in assay [5] was inactive. In addition, the half-maximal activity concentration (AC50) is 3.2 µM (active) in assay [4] and 2.39 µM (active) in assay [10].

For `CC(C)CCOCCC(C)C`, the compound was classed as inactive in assay [6], in assay [7], in assay [8], in assay [9], in assay [4] and in [5]. Further, the result in assay [10] was inactive.

Take `Cc1cc(Cc2cc(C)cc(C(C)(C)C)c2O)c(O)c(C(C)(C)C)c1`: the outcome in assay [3] was inactive.

Regarding `c1cc[nH]c1`, the result in assay [6], in [7], in assay [8], in assay [9], in [4] and in assay [5] was inactive.

As for `CCCCCc1ccc(O)cc1`, the result in [6], in [7], in assay [8], in assay [4], in assay [5] and in assay [10] was inactive. The AC50 in assay [9] was 50 µM (active).

Consider `O=C(NCc1ncc(C(F)(F)F)cc1Cl)c1c(Cl)cccc1Cl`, for which the call in assay [6], in assay [7], in [9], in [4], in assay [5] and in assay [10] was inactive. Moreover, the concentration at half-maximal activity (AC50) in assay [8] was 7.42 µM (active).

Turning to `Cc1cccc2c1ccc1ccccc12`, the outcome in assay [6], in assay [7], in assay [8], in assay [9], in assay [4] and in assay [5] was inactive. Moreover, the outcome in assay [10] was inactive.

Regarding `COc1cc([N+](=O)[O-])ccc1N`, the outcome in [1], in assay [3], in [6], in assay [7], in [9] and in assay [4] was inactive. In addition, in assay [10], the result was inactive. Besides, the concentration at half-maximal activity (AC50) is 15.1 µM (active) in assay [8] and 23.8 µM (active) in assay [5].
